Most compounds without a hit are left out; they make up all but 3.4% or so of the library.
PAFAH1B3 inh: blocks human PAF acetylhydrolase 1B catalytic subunit 3; inhibition, % at 3.39 µM; recombinant PAFAH1B3, FP-rhodamine probe, fluorescence polarization; 0.28% of 340,000 active; Q15102; AID 492972;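 active means inhibition above the screen-wide average of all tested compounds plus 3 SD, cut at about 25% in these data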;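 further: 0% = enzyme with DMSO only and 100% = wells lacking PAFAH1B3 protein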
pPAFAH FP inh: pPAFAH (human) enzyme inhibition. recombinant pPAFAH, FP-rhodamine probe fluorescence polarization. Q13093. 1.5% of 330,000 active. AID 463082. inhibition, % at 3.39 µM;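 active means inhibition above the mean inhibition across the screen plus 3 SD, cut at about 25% in these data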;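 further: inhibitors block binding of the rhodamine activity-based probe so polarization drops; 0% = enzyme with DMSO and 100% = wells lacking pPAFAH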
Target sequence (Q13093 whole entry, looked up): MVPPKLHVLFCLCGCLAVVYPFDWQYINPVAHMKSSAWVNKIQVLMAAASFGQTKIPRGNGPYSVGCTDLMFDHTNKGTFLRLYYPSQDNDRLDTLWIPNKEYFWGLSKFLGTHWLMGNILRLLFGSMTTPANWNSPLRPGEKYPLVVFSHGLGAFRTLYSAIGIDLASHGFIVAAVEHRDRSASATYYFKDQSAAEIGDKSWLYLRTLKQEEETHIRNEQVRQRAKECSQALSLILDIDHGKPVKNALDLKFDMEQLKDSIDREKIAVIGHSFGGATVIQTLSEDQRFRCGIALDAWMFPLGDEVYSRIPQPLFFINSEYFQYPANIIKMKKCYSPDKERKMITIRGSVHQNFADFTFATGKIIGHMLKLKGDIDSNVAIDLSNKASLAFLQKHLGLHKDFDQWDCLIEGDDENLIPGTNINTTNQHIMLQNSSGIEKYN
PAFAH2 inh: PAFAH2 (human) inhibition. Q99487. recombinant PAFAH2, FP-rhodamine activity probe, fluorescence polarization. inhibition, % at 3.39 µM. 0.99% of 340,000 active;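 active means inhibition above the mean over all tested compounds plus 3 SD, cut at about 30% in these data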;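 further: inhibitors block probe labeling of enzyme so polarization drops; 0% = enzyme with DMSO and 100% = wells lacking PAFAH2 protein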
PP5 inh: inhibitors of human protein phosphatase 5 (PP5) | P53041 | 0.18% of 320,000 active | purified PP5c, OMFP substrate fluorescence | inhibition, % at 6.7 µM | AID 1987;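 active means inhibition above the campaign's mean inhibition across all tested compounds plus 3 SD, cut at about 9.5% in these data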;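 further: 0% = DMSO only and 100% = 100 µM cantharidin control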
PAFAH1B2 inh: blocks human PAF acetylhydrolase 1b catalytic subunit 2; inhibition, % at 3.39 µM; P68402; 1.2% of 340,000 active; recombinant PAFAH1B2, FP-rhodamine activity probe, fluorescence polarization;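 active means inhibition above the mean of all tested compounds plus 3 SD, cut at about 24% in these data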;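 further: 0% = enzyme with DMSO and 100% = wells lacking PAFAH1B2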
Target sequence (P68402 whole entry, looked up): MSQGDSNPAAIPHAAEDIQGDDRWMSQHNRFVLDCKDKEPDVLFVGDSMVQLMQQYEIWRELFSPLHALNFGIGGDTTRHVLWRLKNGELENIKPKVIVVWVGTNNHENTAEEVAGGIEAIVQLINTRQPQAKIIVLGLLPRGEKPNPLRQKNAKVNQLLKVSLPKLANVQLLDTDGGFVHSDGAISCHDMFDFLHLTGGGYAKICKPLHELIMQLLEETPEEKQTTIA
PP1 counter: blocks human PP1-alpha phosphatase, a PP5 counter-screen | inhibition, % at 6.7 µM | 0.9% of 320,000 active | purified PP1alpha, OMFP fluorescence | P62136;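 active means inhibition above the mean inhibition of all tested compounds plus 3 SD, computed separately for each screening campaign, cut at about 15% in these data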
Active calls of the source: *.

What do the screens show for `CCOC(=O)c1oc2ccccc2c1CSc1nnnn1-c1ccccc1`?
PAFAH1B3 inh: 15.2; pPAFAH FP inh: 26.1*; PAFAH2 inh: 1.8; PP5 inh: 0.0; PAFAH1B2 inh: 6.6; PP1 counter: 1.6

How did COc1cccc(NC(=O)Nc2nc(SC(C)(C)C)ns2)c1 do in these assays?
PAFAH1B3 inh: -3.1; pPAFAH FP inh: -4.4; PAFAH2 inh: -16.6; PP5 inh: 5.2; PAFAH1B2 inh: -7.5; PP1 counter: 17.2*

What do the screens show for `Cc1cc(SCC(=O)Nc2cccc(S(N)(=O)=O)c2)c(C)cc1Br`?
PAFAH1B3 inh: 1.9; pPAFAH FP inh: -0.6; PAFAH2 inh: -8.1; PP5 inh: 4.5; PAFAH1B2 inh: 5.4; PP1 counter: 0.1

How did N=C1S/C(=C\c2ccco2)C(=O)N1c1ccc2c(c1)OCO2 do in these assays?
PAFAH1B3 inh: 1.9; pPAFAH FP inh: 31.1*; PAFAH2 inh: 14.5; PP5 inh: 1.1; PAFAH1B2 inh: 6.1; PP1 counter: 13.3

Results for CC(CCC(=O)O)(c1ccc(O)cc1)c1ccc(O)cc1 ?
PAFAH1B3 inh: 11.5; pPAFAH FP inh: -2.1; PAFAH2 inh: 1.1; PP5 inh: -0.8; PAFAH1B2 inh: 24.8*; PP1 counter: -5.1

What do the screens show for `O=C(Cc1nnc(NC(=O)c2ccccc2)s1)N/N=C\c1ccc(O)c(O)c1`?
PAFAH1B3 inh: 11.7; pPAFAH FP inh: 27.4*; PAFAH2 inh: 16.5; PP5 inh: 0.2; PAFAH1B2 inh: 3.4; PP1 counter: 6.5

What do the screens show for `O=C(O)c1ccc(Cl)c(S(=O)(=O)NCc2cccnc2)c1`?
PAFAH1B3 inh: 2.5; pPAFAH FP inh: 9.1; PAFAH2 inh: -9.9; PP5 inh: 2.4; PAFAH1B2 inh: 5.4; PP1 counter: -4.8

What do the screens show for `CNc1nc(NCCOC23CC4CC(CC(C4)C2)C3)nc(OCC(F)(F)F)n1`?
PAFAH1B3 inh: 2.7; pPAFAH FP inh: -0.5; PAFAH2 inh: 6.2; PP5 inh: 3.2; PAFAH1B2 inh: 31.3*; PP1 counter: -3.2

What do the screens show for `COC(=O)c1ccc(CC(=O)c2ccc(O)cc2O)o1`?
PAFAH1B3 inh: 10.2; pPAFAH FP inh: 7.2; PAFAH2 inh: -0.7; PP5 inh: -0.3; PAFAH1B2 inh: -2.0; PP1 counter: -0.3

Results for COc1ccc(Cn2c(O)c(C=Nc3ccccc3C(=O)O)c3ccccc3c2=O)cc1 ?
PAFAH1B3 inh: 10.1; pPAFAH FP inh: 26.6*; PAFAH2 inh: 37.0*; PP5 inh: 1.3; PAFAH1B2 inh: 4.1; PP1 counter: 7.0

Results for O=C(N/N=C/c1ccc([N+](=O)[O-])o1)c1cn(-c2ccccc2)nc1-c1ccccc1 ?
PAFAH1B3 inh: 7.0; pPAFAH FP inh: 26.7*; PAFAH2 inh: -3.7; PP5 inh: 1.1; PAFAH1B2 inh: -0.7; PP1 counter: 6.2

What do the screens show for `COc1cc([C@@H]2Oc3cc(C4Oc5cc(O)cc(O)c5C(=O)[C@H]4O)ccc3O[C@H]2CO)ccc1O` (stereo partly drawn)?
PAFAH1B3 inh: 25.0; pPAFAH FP inh: 35.3*; PAFAH2 inh: 11.3; PP5 inh: 1.8; PAFAH1B2 inh: 7.8; PP1 counter: -0.1

How did O=C(N/N=C/c1cc([N+](=O)[O-])ccc1O)C12CC3CC(CC(C3)C1)C2 do in these assays?
PAFAH1B3 inh: 6.9; pPAFAH FP inh: 5.6; PAFAH2 inh: 90.5*; PP5 inh: -0.9; PAFAH1B2 inh: 42.3*; PP1 counter: 1.3

Results for Cc1c(Cl)cccc1-n1c(SCC(=O)NCc2cccs2)nnc1-c1ccncc1 ?
PAFAH1B3 inh: 0.0; pPAFAH FP inh: 2.8; PAFAH2 inh: 4.4; PP5 inh: -0.2; PAFAH1B2 inh: 6.1; PP1 counter: 0.6

Results for Cc1ccc(NS(=O)(=O)c2ccc(NC(=O)CSc3ccc(Cl)cc3)cc2)c(C)c1 ?
PAFAH1B3 inh: 9.1; pPAFAH FP inh: 33.4*; PAFAH2 inh: -6.9; PP5 inh: 0.0; PAFAH1B2 inh: 18.1; PP1 counter: 5.1

What do the screens show for `O=c1[nH]c(=S)[nH]c2c1C(c1ccc(Br)cc1)c1c([nH]c(=S)[nH]c1=O)O2`?
PAFAH1B3 inh: 20.8; pPAFAH FP inh: 27.1*; PAFAH2 inh: 54.7*; PP5 inh: -0.4; PAFAH1B2 inh: -3.8; PP1 counter: 9.4

How did Cc1cccc(Cn2cc(/C=C/[N+](=O)[O-])c3ccccc32)c1 do in these assays?
PAFAH1B3 inh: 10.2; pPAFAH FP inh: 6.6; PAFAH2 inh: 7.2; PP5 inh: 3.4; PAFAH1B2 inh: -0.1; PP1 counter: 17.1*

How did Cc1ccc(C(=O)C2=C(O)C(=O)N(Cc3cccnc3)C2c2ccc(Cl)c(Cl)c2)o1 (stereo not drawn) do in these assays?
PAFAH1B3 inh: -3.0; pPAFAH FP inh: 4.7; PAFAH2 inh: 2.8; PP5 inh: 0.6; PAFAH1B2 inh: -0.3; PP1 counter: 29.7*

Results for COc1cccc(NC(=O)c2oc3ccccc3c2NC(=O)C(C)(C)C)c1 ?
PAFAH1B3 inh: 5.5; pPAFAH FP inh: -5.2; PAFAH2 inh: -19.7; PP5 inh: 2.4; PAFAH1B2 inh: -1.4; PP1 counter: 0.3

Results for Cc1c(Cl)cccc1NCC(=O)NN=C1CCCC1 ?
PAFAH1B3 inh: 2.7; pPAFAH FP inh: 1.2; PAFAH2 inh: 3.0; PP5 inh: -0.1; PAFAH1B2 inh: -2.4; PP1 counter: 2.9

What do the screens show for `Cc1ccccc1C(=O)N/N=C/c1ccc([N+](=O)[O-])s1`?
PAFAH1B3 inh: 11.3; pPAFAH FP inh: 10.0; PAFAH2 inh: 10.2; PP5 inh: -0.1; PAFAH1B2 inh: 2.6; PP1 counter: -2.1

Results for Cn1c(=O)[nH]c(=O)c2c1nc(SCC(O)CCl)n2Cc1ccccc1 (stereo not drawn) ?
PAFAH1B3 inh: 1.3; pPAFAH FP inh: 4.4; PAFAH2 inh: 7.3; PP5 inh: 2.0; PAFAH1B2 inh: 0.3; PP1 counter: -0.2

Results for COC(=O)CSc1ccc(S(=O)(=O)N2CCC(C)CC2)cc1[N+](=O)[O-] ?
PAFAH1B3 inh: -4.7; pPAFAH FP inh: 1.7; PAFAH2 inh: -3.9; PP5 inh: 0.8; PAFAH1B2 inh: 27.5*; PP1 counter: 2.1

What do the screens show for `COc1cc2c(cc1NC(=O)Nc1ccc(C)cc1)oc1ccccc12`?
PAFAH1B3 inh: 11.1; pPAFAH FP inh: 6.2; PAFAH2 inh: -33.0; PP5 inh: 3.0; PAFAH1B2 inh: 4.8; PP1 counter: -0.5

Results for O=C(NCc1ccco1)c1cc2ccccc2c(=O)o1 ?
PAFAH1B3 inh: 4.3; pPAFAH FP inh: 2.8; PAFAH2 inh: 12.6; PP5 inh: 1.0; PAFAH1B2 inh: 4.1; PP1 counter: -2.9

Results for NC(=S)n1[nH]c(-c2ccc([N+](=O)[O-])cc2)c(N=Nc2ccc(Cl)cc2)c1=O ?
PAFAH1B3 inh: 8.8; PAFAH2 inh: 40.6*; PAFAH1B2 inh: 8.6

How did Cc1ccc(OCCC(=O)OCC(=O)NCc2ccccc2)cc1 do in these assays?
PAFAH1B3 inh: 3.5; pPAFAH FP inh: 29.9*; PAFAH2 inh: -2.5; PP5 inh: -1.3; PAFAH1B2 inh: 1.2; PP1 counter: 3.6

How did CCOC(=O)CCCN1CC(O)=C(c2nc(-c3ccc(Cl)cc3)cs2)C1=N do in these assays?
PAFAH1B3 inh: 4.9; pPAFAH FP inh: 13.4; PAFAH2 inh: 15.1; PP5 inh: 5.2; PAFAH1B2 inh: 0.3; PP1 counter: 16.8*

Screening data: PubChem BioAssay, The Scripps Research Institute Molecular Screening Center
